Tau fibril ThT: inhibitors of human tau fibril formation, thioflavin T binding | P10636 | recombinant tau K18 P301L, heparin-induced fibrillization, ThT fluorescence | Potency, µM (doses to about 57.4 µM), for the others: at the top dose activity, negative = inhibition, most hits filed as inhibitors | 270,000 tested, 2.1% active | AID 1460; also: potency is read from the fitted curve at half-maximal effect; nearly all actives have a fitted effect of over 55% in size
Target sequence (P10636 561-689 P618L limits assumed): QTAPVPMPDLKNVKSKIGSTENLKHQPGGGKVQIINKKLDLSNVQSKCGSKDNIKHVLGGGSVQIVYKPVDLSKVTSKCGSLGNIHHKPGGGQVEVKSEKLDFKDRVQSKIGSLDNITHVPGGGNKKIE
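ThT emission at 510 nm, taken 1 hr after adding 30 uM dye, quantifies aggregates formed when 20 uM heparin acts on human tau K18 P301L for 6 hr at 37 C.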
Tau fluor counter: counter-screen for tau fibril formation inhibitors | tau K18 P301L (four-repeat tau fragment) Alexa594 fluorescence, heparin fibrillization | Potency, µM (series often up to 57.7 µM), for the others: top-dose activity change, negative = decrease | 280,000 tested, 0.93% active | AID 1463; also: potency is read from the fitted curve at half-maximal effect; nearly all actives have a fitted effect of over 55% in size
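Human K18 P301L tau (15 uM unlabeled plus 0.24 uM Alexa 594-labeled, final) in 100 mM sodium acetate pH 7 was mixed with compound and 20 uM heparin and incubated 6 hr at 37 C.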
Coupling enz: coupling enzyme interference in Giardia aldolase counter-screen; activity change, negative = inhibition, % at 58.2 µM, hits read low; AID 2472; coupling enzyme system counterscreen, AmpLite Red fluorescence; 290,000 tested, 0.67% active; in the data active = activity change below about -30%
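Compounds tested against the coupling enzymes alone at 57.5 uM final; readout was AmpLite Red fluorescence (525/598 nm) after 20 min at RT.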
Tau FP inhib: tau fibrillization inhibition (FP); P10636; K18 P301L tau heparin fibrillization, Alexa594 FP, 6 h; Potency, µM (titrated, usually from 57.7 µM), without a hit: at the top dose activity, negative = inhibition, actives largely listed as inhibitors; 280,000 tested, 0.39% active; also: potency is read from the fitted curve at half-maximal effect; nearly all actives have a fitted effect of over 55% in size
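K18 P301L tau (15 uM unlabeled/0.24 uM Alexa 594-labeled, final) + compound + heparin 20 uM final; 100 mM NaOAc pH 7; 6 hr 37 C; ThT 30 uM final added, 1 hr RT; FP ex 555/em 632 nm.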
Sfp PPTase inh: Sfp phosphopantetheinyl transferase inhibition. Biochemical Sfp PPTase activity, qHTS. 310,000 tested, 3.5% active. Potency, µM, without a hit: largest response in the series, negative = inhibition, hits mostly inhibitors;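 also: the enzyme is Sfp with the accession as filed and its product quenches rhodamine fluorescence; potency is read from the fitted curve at half-maximal effect; 0% = enzyme reaction without inhibitor and -100% = no enzyme wells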
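With Hepes-Na pH 7.6 buffer containing 10 mM MgCl2, Sfp (15 nM) modified BHQ-2-YbbR (12.5 uM) using rhodamine-CoA (5 uM). Two reads 30 minutes apart at 525/598 nm yielded each well's rate.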
Active calls of the source: *; ? = inconclusive; . = not tested or not shown; [ ] = remark or other dose. Most compounds without a hit are left out; they make up all but 5.2% or so of the library. Unless noted, calls follow the shape of the dose curve; as a rule, active = well fitted curve in the direction sought with a large enough effect; inconclusive = small, poorly fitted or top-dose-only effect, or another doubt; inactive = no such curve, though single readings can be large; an effect the other way counts as inactive or inconclusive. Unless noted, % is scaled to controls: 0 for no effect and ±100 for the full control effect.

SMILES	Tau fibril ThT	Tau fluor counter	Coupling enz	Tau FP inhib	Sfp PPTase inh
COc1cc2[nH]c3c(Cl)ncnc3c2cc1OC	?	-16.0%	-42.8*	0.8%	-9.3%
Cc1c(C(=O)N(Cc2ccccc2F)C2CCS(=O)(=O)C2)oc2ccc(F)cc12 (stereo unspecified)	?	-25.4%	.	6.2%	.
O=C(Nc1cccc(Cl)c1)Nc1nccs1	-0.5%	?	0.2	?	50.1µM*
CC(C)c1cc2c(c(O)c1O)[C@@]13CCCC(C)(C)C1CC2OC3=O (stereo partly specified)	.	.	-30.3*	.	3.98µM*
CCOC(=O)c1ccc(NC(=S)N2CCCC(C(=O)OCC)C2)cc1 (stereo unspecified)	-9.0%	-8.4%	-0.4	0.0%	-1.5%
S=C(c1ccc(-c2cc(Cl)ccc2Cl)o1)N1CCCCC1	0.4%	-0.5%	0.2	12.9%	15.8µM*
COC(=O)CC1C(=O)NCCN1C(=S)Nc1cc(C)cc(C)c1 (stereo unspecified)	-7.1%	-18.3%	0.3	-15.3%	-1.7%
O=C(CSc1ccc(-c2ccccn2)nn1)N1CCCC1	-3.8%	-8.1%	0.2	-0.4%	44.7µM*
CCc1cc2c(nc1CC)CCN(CC/C(C)=N/O[C@@H](C)CN1CCCCc3nc(C)c(C)cc31)C2	-16.5%[11.5 µM]	-9.5%[11.6 µM]	2.9	-9.8%[11.6 µM]	2.3%
CCOCCCNC(=O)C1CCN(c2cc(C)nc3c(-c4ccc(Cl)cc4)c(C)nn23)CC1	-10.6%	-16.6%	.	1.6%	.
O=c1c(Br)c(Br)cnn1-c1ccccc1	31.6µM*	-6.0%	0.2	?	26.6%
CCc1ccc2c(Cl)c(C(=O)N/N=C/c3c[nH]c4ccccc34)sc2c1	10µM*	11.2µM*[quencher]	-1.7	?	10.4%
CCCCC(=O)OCC(=O)[C@]1(O)Cc2c(O)c3c(c(O)c2[C@H](OC2CC(NC(=O)C(F)(F)F)C(O)C(C)O2)C1)C(=O)c1c(OC)cccc1C3=O (stereo partly specified)	.	.	.	.	8.7%
COc1cc([N+](=O)[O-])ccc1NC(=O)C1C2C=CC(C2)C1C(=O)O (stereo unspecified)	.	.	3.6	.	31.6µM*
Cc1cccc(C(=O)NNC(=O)/C=C/C(=O)O)c1	?	-6.5%	0.6	?	-5.5%
O=C(Cc1csc(N2CCOCC2)n1)N/N=C/c1ccc(O)c(O)c1O	15.8µM*	?	-60.8*	31.6µM*	10µM*
CC(C)(C)c1cc[n+](-c2[nH]c(=O)sc2/C=N/NC([S-])=Nc2ccccc2)cc1	?	-22.4%	-2.5	-21.7%	35.5µM*
COc1ccc(C(NC(=O)/C=C/c2ccco2)c2ccc(OC)cc2)cc1	-15.7%	-0.2%	0.5	-12.0%	25.1µM*
Cc1ccc(-n2c(=O)c3c(c4cc(C)ccc4n3C)n(CC(=O)Nc3ccc(F)cc3)c2=O)cc1	0.7%	-1.0%	.	-8.0%	.
C#C[C@]1(O)CC[C@H]2[C@@H]3CCC4=CCCC[C@@H]4[C@H]3C(=C)C[C@@]21CC	.	.	.	.	4.7%
COC(=O)C1=C(C)NC(=O)NC1c1ccc(-c2ccc(Cl)cc2)o1 (stereo unspecified)	-5.9%	-6.8%	9.2	-10.5%	-6.7%
COc1cc(/C=C2/SC(=Nc3ccc(O)cc3)NC2=O)ccc1O	4.47µM*	?	6.9	?	-11.6%
COc1ccc(NC(=O)CC2Sc3ncnn3C2=O)cc1 (stereo unspecified)	?	-10.6%	1.0	5.9%	44.7µM*
COc1ccc(NC(=O)c2sc3nc(N4CCOCC4)c4c(c3c2N)CCCC4)c(OC)c1	.	.	1.7	.	-13.4%
CCC(=O)Nc1nc(=S)ss1	?	-20.0%	4.3	?	10µM*
SMILES	Tau fibril ThT	Tau fluor counter	Coupling enz	Tau FP inhib	Sfp PPTase inh
COc1ccc(CNC(=O)c2cc(-c3ccc(Cl)cc3)n[nH]2)cc1	3.7%	-2.5%	.	?	.
CCOC(=O)c1c(-c2ccc(C)c(C)c2)csc1NC(=O)C1CC=CCC1C(=O)O (stereo unspecified)	?	-6.5%	12.5	-3.4%	-6.3%
COc1ccc(CN2CCN(C(=O)c3cccc4ccccc34)CC2)cc1Br	.	.	0.8	.	56.2µM*
Cc1cc(N/N=C/c2ccccc2O)c2ccccc2n1	.	.	0.1	.	-13.4%
CCN1CCN(CCCOc2ccc(Cl)cc2Br)CC1	8.5%	13.5%	-0.3	3.0%	10µM*
CC(=O)Nc1ccc(C(=O)N(C)C(C(=O)Nc2ccc(C)cc2)c2ccccn2)cc1 (stereo unspecified)	-2.3%	-2.7%	4.1	0.1%	-2.4%
O=c1c(-c2ccc(Cl)cc2)nc2cnc(N3CCNCC3)nc2n1Cc1cccs1	.	.	10.4	.	28.2µM*
Cc1cc2nc(CCl)cc(=O)n2[nH]1	-0.7%	-5.3%	1.0	-2.5%	-7.6%
Cc1oc(C(C)(C)C)cc1C(=O)NC(Cc1ccccc1)C(=O)O (stereo unspecified)	4.6%	1.2%	11.2	-0.8%	19.6%
c1cncc(CSc2nnc(-c3cccnc3)n2Cc2ccco2)c1	-2.9%	-0.8%	-0.3	6.3%	15.6%
CC(=O)Nc1ccc(/C=C/c2ccc3c([N+](=O)[O-])cccc3n2)cc1	1.41µM*	-10.7%	0.9	13.7%	19.8%
Cc1cc(NC(=O)COc2cccc(C)c2C)no1	-10.3%	-6.0%	-2.9	-7.5%	2.6%
COc1ccc(C(=O)N2CCN(Cc3ccccc3[N+](=O)[O-])CC2)cc1	.	.	3.3	.	-26.4%
O=C(CSC1=N/C(=C/c2ccco2)C(=O)N1c1ccc(OC(F)F)cc1)NC1CCS(=O)(=O)C1 (stereo unspecified)	28.2µM*	-25.1%	-1.8	?	-18.1%
COc1ccccc1NC(=O)Cn1c(=O)n(Cc2cccs2)c(=O)c2cccnc21	22.2%	-0.7%	.	6.1%	.
Cc1oc(=O)c(NC(=O)c2ccccc2)cc1C(N)=O	2.7%	6.1%	1.8	7.9%	14.9%
C[C@]12C[C@@](C)(C=C1/C=C/c1ccccc1)C(=O)C[C@H]2c1ccccc1	0.6%	-5.1%	2.5	-1.4%	8.0%
COc1ccc(N2C(=O)c3ccccc3C2O)cc1 (stereo unspecified)	.	.	3.5	.	23.4%
Cc1ccc(-n2c(O)c(/C=N/Nc3ccc(S(=O)(=O)N4CCOCC4)cc3[N+](=O)[O-])c3ccccc3c2=O)c(C)c1	12.6µM*	?	-7.0	-8.7%	-18.0%
CN(/N=C/c1ccc(-c2ccc([N+](=O)[O-])cc2)o1)c1ccccc1	.	.	-2.4	.	-4.2%
Cc1ccc2nc(/C(C#N)=C\c3ccc(N4CCCCC4)c([N+](=O)[O-])c3)[nH]c2c1	3.16µM*	-29.7%	1.2	7.4%	-8.1%
CCc1cc(C(=O)N=Nc2c(O)[nH]c3c(Br)cc(Br)cc23)c2ccccc2n1	7.08µM*	?	0.9	-1.3%	-15.3%
CCOC(=O)N1C(COCc2ccccc2)C=CCS1(=O)=O (stereo unspecified)	.	.	0.6	.	27.6%
Cc1nnc(NC(=O)C2CCCO2)s1 (stereo unspecified)	-10.8%	-7.3%	1.3	-3.8%	-6.3%
